DRD3 antagonist: blocks the human D3 dopamine receptor; P35462; D3R cells, DiscoveRx beta-arrestin luminescence, antagonist mode; active compounds read low; max response, negative = inhibition, %; 2.5% of 360,000 active; in the data active = max response below about -50%; inconclusive = no clear call, values can overlap the other calls
Target sequence (P35462 whole entry, looked up): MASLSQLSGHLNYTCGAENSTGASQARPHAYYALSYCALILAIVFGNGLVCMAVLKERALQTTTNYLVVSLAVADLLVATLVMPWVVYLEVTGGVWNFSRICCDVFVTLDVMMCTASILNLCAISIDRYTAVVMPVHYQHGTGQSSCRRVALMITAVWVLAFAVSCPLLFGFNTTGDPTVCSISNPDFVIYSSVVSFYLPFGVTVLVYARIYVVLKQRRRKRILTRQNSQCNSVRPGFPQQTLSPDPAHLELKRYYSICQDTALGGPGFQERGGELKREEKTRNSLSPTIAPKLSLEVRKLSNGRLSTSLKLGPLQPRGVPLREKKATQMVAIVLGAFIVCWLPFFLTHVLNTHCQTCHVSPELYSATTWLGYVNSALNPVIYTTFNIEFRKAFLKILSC
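Cells expressing the human receptor were seeded at 1500 cells/well, incubated overnight at 37 degrees C in 5% CO2, then exposed to library compounds with dopamine controls for 90 minutes at 37 degrees C before luminescent detection.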
D3 ag: activates the human D3 dopamine receptor. 0.58% of 410,000 active. D3R DiscoveRx beta-arrestin cells, luminescence, 90 min. max activation, %. AID 652048. P35462; in the data active = max activation above about 30%
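Cells at 1500/well, incubated overnight, then treated with pinned compounds (dopamine as control) for 90 min at 37 degrees C. DiscoveRx reagent added for 30 - 60 minutes at room temperature; luminescence read.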
uPA generation: blocks generation of uPA at the cell surface; cell surface uPA generation assay, qHTS; Potency, µM (highest dose often 38.3 µM), usual class: inhibitors; 0.31% of 330,000 active; AID 540303; active = well fitted inhibition curve with a large enough effect; inconclusive = small, poorly fitted or top-dose-only effect; inactive = no such curve, though single readings can be large or run the other way; tested in mouse RAW 264.7 cells; also: nearly all actives have a fitted effect of over 55% in size
RGS4 inhibitor: blocks human RGS4-accelerated GTP hydrolysis; P49798; AID 504845; Potency, µM (titrated, usually from 114 µM), hits mostly inhibitors; Transcreener GDP fluorescence polarization, RGS4-accelerated GTP hydrolysis; 0.039% of 390,000 active; active = well fitted inhibition curve with a large enough effect; inconclusive = small, poorly fitted or top-dose-only effect; inactive = no such curve, though single readings can be large or run the other way; also: nearly all actives have a fitted effect of over 75% in size
Target sequence (P49798 whole entry, looked up): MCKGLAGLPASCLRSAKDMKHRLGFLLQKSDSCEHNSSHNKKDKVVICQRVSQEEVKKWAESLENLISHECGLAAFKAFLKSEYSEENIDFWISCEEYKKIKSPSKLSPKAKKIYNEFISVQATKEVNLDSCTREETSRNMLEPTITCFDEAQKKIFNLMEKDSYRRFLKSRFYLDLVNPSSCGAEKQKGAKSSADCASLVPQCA
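MLSMR compounds (23 nl, pin-transferred) preincubated 10 min at room temperature with a 500nM (2x) first reagent, then RGS4 at 900nM (2x) plus Transcreener GDP mix added; fluorescence polarization (620/688 nm) read before and after 90 min at 30 °C.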
A number is an active result; - = inactive; ? = inconclusive; . = not tested or not shown; + = active, no number. The list is not random: actives were taken first. Their share in the collection is about 3.1%.

SMILES	DRD3 antagonist	D3 ag	uPA generation	RGS4 inhibitor
CC(=O)Nc1ccc(-c2ccnc3c2CC(C)(C(=O)Nc2ccc(Cl)cc2)O3)cc1 (configuration not stated)	-	-	.	.
O=C(C1CC1)N1CCN=C1SCc1ccccc1Cl	-60	-	-	-
COc1ccc(CNCc2ccc3c(c2)n(C)c(=O)n3C)cc1	.	-	.	-
Cc1cccc(CSc2nc3c(c(=O)[nH]2)C(c2cccc(O)c2)CC(=O)N3)c1 (configuration not stated)	.	-	.	-
Cc1cc(C)nc(SCC(=O)NCC2COc3ccccc3O2)n1 (configuration not stated)	-	-	-	-
CN1/C(=C\C=C2/SC(=S)N(CC(=O)O)C2=O)C(C)(C)c2ccccc21	-79	-	-	-
CCC(=O)N1CCN=C1SCc1ccccc1Cl	-	-	-	-
CC(=O)Nc1nonc1-c1nnc(SCc2ccccc2C)n1C	.	-	.	-
Cn1c(=O)c2c(nc(CN3CCN(C(c4ccccc4)c4ccccc4)CC3)n2CC(N)=O)n(C)c1=O	-50	-	.	-
CCN1CCN(c2cc(N3CCc4ccccc4C3)c(F)cc2[N+](=O)[O-])CC1	-79	-	-	-
Cc1oc(-c2ccc(Cl)cc2)nc1Cn1c(=O)cc(C)c2c(C)nn(-c3cccc(F)c3)c21	.	-	.	-
COC(=O)c1c(NS(=O)(=O)c2cccs2)sc2c1CCCC2	-57	-	-	-
CCc1ccc(NC(=O)C(=O)NCCN2CCN(C(=O)c3ccc(OC)cc3)CC2)cc1	-	-	.	.
COC(=O)[C@@]1(Cc2ccccc2)[C@H]2C(=O)N(Cc3ccccc3)C(=O)[C@H]2[C@H]2CN=C(SCc3ccc(Cl)cc3)N21	-	-	-	-
Cc1cc(C(=O)N/N=C/c2ccc([N+](=O)[O-])s2)c2ccccc2n1	-	-	-	-
COc1cccc(/C=C/C(=O)c2ccc(NS(=O)(=O)c3ccc(C)cc3)cc2)c1	-54	-	-	-
CN(C)CCCNc1cc(O)c2ncccc2c1	.	.	3.98µM	-
CC(=O)Nc1ccc(C(=O)OCC(=O)c2cccc([N+](=O)[O-])c2)cc1	-	-	-	-
O=c1c2cc(NC(=S)NCCCN3CCC(Cc4ccccc4)CC3)ccc2nc2n1CCCCC2	-94	-	-	-
O=C(c1noc2c1CCCCC2)N1CCN(c2cccc(Cl)c2)CC1	.	-	.	-
CCOc1ccc(NC(C)c2cc(Cl)ccc2O)cc1 (configuration not stated)	-52	-	-	-
COc1ccccc1N1CCN(CCS(=O)(=O)c2cc(Cl)ccc2Cl)CC1	-93	-	.	.
CCOC(=O)N1C(COCc2ccccc2)C=CCS1(=O)=O (configuration not stated)	.	.	.	-
CC(=O)Nc1ccccc1NC(=O)C/C(C)=N/NC(=O)c1ccc([N+](=O)[O-])c(Cl)c1	-58	-	-	-
Cn1c(=O)c2c(nc(NCc3ccccc3)n2Cc2ccc(Cl)c(Cl)c2)n(C)c1=O	.	-	.	-
SMILES	DRD3 antagonist	D3 ag	uPA generation	RGS4 inhibitor
CCN1CCN(c2nc(Nc3ccc(OC)cc3)nc(N)c2[N+](=O)[O-])CC1	-54	-	-	-
CCOC(=O)c1ccc(NC(=O)CN2CCN(C(=O)c3ccco3)CC2)cc1	-	36	-	-
Cn1cccc1-c1cc2n(n1)CCC(=O)N2CCCC(=O)NCc1cccc(Cl)c1	.	-	.	-
COc1ccccc1OCCCCN1CCC(C)CC1	?	-	-	-
CC(CC(=O)Nc1ccc2c(c1)c(=O)n(C)n2-c1cccs1)c1ccccc1 (configuration not stated)	-52.7	-	.	.
CCC(=O)Nc1cc(NC(=O)CSc2ncc(-c3ccc(F)cc3)n2Cc2ccco2)ccc1C	-60	-	-	-
C=CCN1c2ccccc2[C@]23C[C@@H](C(=O)OC)N(C(=O)c4cccs4)C2=NC(C(=O)OC)=C(C(=O)OC)[C@H]13	-	-	6.3µM	-
NC(=S)NNc1ccnc2cc(Cl)ccc12	-	-	-	-
COc1cc(NC(=O)C2CC(=O)NC3=C2C(=O)CCC3)c(OC)cc1Cl (configuration not stated)	-	39.2	.	-
CC(C)(C)NC(=O)CN1CCC(O)(c2ccccc2)CC1	+	-	-	-
COCc1nc2ccccc2n1Cc1ccc(C(C)(C)C)cc1	.	-	.	-
COc1cc2c(C(=O)NCCCN3CCN(c4cccc(Cl)c4)CC3)cn(C)c(=O)c2cc1OC	-56	31	-	-
CCCCNC(=O)c1ccc(Cn2c(=S)[nH]c3c([nH]c4ccc(OC)cc43)c2=O)cc1	-64.7	-	-	-
CCOc1ccc(/C(O)=C2\C(=O)C(=O)N(CCN(C)C)C2c2cccc(OC)c2OC)cc1Cl (configuration not stated)	-56	-	-	-
CCSc1ncc(Cl)c(C(=O)Nc2ccc(S(=O)(=O)N3CCCCC3)cc2)n1	.	-	.	-
Cc1ccc(N2CCN(C(=O)Nc3cn(CC(C)C)c(=O)c4ccccc34)CC2)c(C)c1	.	-	.	-
O=C(O)c1cccc(NC(=S)NC(NC(=O)c2cccc([N+](=O)[O-])c2)C(Cl)(Cl)Cl)c1 (configuration not stated)	-	-	-	-
CCN(CC)CCCNC(=O)Cn1ncn2cccc2c1=O	-73	-	-	-
COc1ccc(OC)c(-c2csc(NC(=O)Cc3ccccc3F)n2)c1	-	-	-	-
COc1ccc(C)cc1NC(=O)c1ccc2c(c1)N(Cc1cccc(Cl)c1)C(=O)c1ccccc1S2=O (configuration not stated)	.	-	.	-
O=C(NCc1ccc(F)cc1)c1ccc2c(c1)nc1n2CCCCC1	.	-	.	-
COc1ccc(CN(C(=O)c2nsc(Cl)c2Cl)C(C(=O)NC2CCCC2)c2ccc(C)cc2)cc1 (configuration not stated)	-	-	-	-
COc1ccc(-c2nc3ccc(C)cn3c2NCc2ccccc2)cc1SC1CCCCC1	-	-	3.2µM	-
Cc1cc2nc(-c3ccc(OCc4ccc(F)cc4)cc3)cc(C(F)(F)F)n2n1	.	-	.	-
Cc1cccnc1CCNC(=O)c1ccc(OC2CCN(Cc3ccccn3)CC2)cc1	-	-	-	-
SMILES	DRD3 antagonist	D3 ag	uPA generation	RGS4 inhibitor
CCCCN1CCC(COC(=O)c2cc(Cl)c(N)c3c2OCCO3)CC1	-108	-	-	-
O=C1/C(=C/c2ccncc2)Cc2ccccc21	-	-	-	-
Cc1ccc(C)c(N(C(=O)c2nsc(Cl)c2Cl)C(C(=O)NC2CCCC2)c2ccc(O)cc2)c1 (configuration not stated)	-62	-	-	-
Cc1ccc(N=C2NC(=O)/C(=C/c3cccn3C)S2)cc1	-	-	2.8µM	-
O=C(NCc1ccccc1)c1cccc(COc2cc(Cl)ccc2Cl)c1	-71.6	-	-	-
O=[N+]([O-])c1c(Nc2cccc(O)c2)cc(Cl)c2nonc12	-131.2	-	-	-
CCc1cc2c(=O)c(-c3cnn(-c4ccccc4)c3)c(C)oc2c(CN2CCCCC2)c1O	-	36.7	.	-
Cc1cccc(OCCC(=O)Nc2ccc(S(=O)(=O)N3CCCC3)cc2)c1	-	-	-	-
CCCOc1ccc(C2C(=O)N(C3CCCCCC3)CC(=O)N2Cc2ccc(OC)cc2)cc1OC (configuration not stated)	.	-	.	-
O=C(NCCN1CCC(Cc2ccccc2)CC1)C1CCN(S(=O)(=O)N2CCC3(CC2)OCCO3)CC1	-50	-	-	-
O=C(Cc1ccccc1)N/N=C/c1ccc([N+](=O)[O-])s1	-	-	-	-
COc1cc(C(=O)OCCCN2CCOCC2)ccc1O	-	-	-	-

Screens from PubChem.
